Bioassay records deposited in PubChem by several laboratories.
RecA splice inh: Mtb RecA intein splicing inhibition; 290,000 tested, 0.75% active; P9WHJ3; cell-free RecA intein splicing, fluorescence; inhibition, % (no concentration beside the values); in the data active = inhibition above about 30%;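 also: 0% = vehicle wells and 100% = reference inhibitor control wells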
Target sequence (P9WHJ3 whole entry, looked up, canonical isoform): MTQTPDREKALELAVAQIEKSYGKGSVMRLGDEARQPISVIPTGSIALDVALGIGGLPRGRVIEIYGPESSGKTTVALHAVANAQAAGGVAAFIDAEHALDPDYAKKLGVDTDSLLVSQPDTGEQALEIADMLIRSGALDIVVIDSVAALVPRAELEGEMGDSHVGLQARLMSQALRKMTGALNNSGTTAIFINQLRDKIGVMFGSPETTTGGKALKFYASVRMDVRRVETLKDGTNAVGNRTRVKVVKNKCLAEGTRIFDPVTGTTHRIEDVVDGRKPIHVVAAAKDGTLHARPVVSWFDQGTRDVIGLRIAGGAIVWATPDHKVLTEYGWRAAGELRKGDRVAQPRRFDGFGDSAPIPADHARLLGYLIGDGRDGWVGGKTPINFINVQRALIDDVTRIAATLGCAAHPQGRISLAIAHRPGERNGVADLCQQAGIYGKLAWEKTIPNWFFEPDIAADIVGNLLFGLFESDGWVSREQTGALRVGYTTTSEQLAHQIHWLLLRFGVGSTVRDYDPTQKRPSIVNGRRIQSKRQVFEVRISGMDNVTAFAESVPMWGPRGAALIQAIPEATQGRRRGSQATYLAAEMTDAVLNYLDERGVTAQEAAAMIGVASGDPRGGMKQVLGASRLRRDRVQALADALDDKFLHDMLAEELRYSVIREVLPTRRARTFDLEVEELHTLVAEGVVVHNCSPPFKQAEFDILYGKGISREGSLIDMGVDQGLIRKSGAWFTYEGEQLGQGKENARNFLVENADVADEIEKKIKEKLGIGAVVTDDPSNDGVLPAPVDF
Mtb FBA inh: inhibits M. tuberculosis FBA enzyme; 360,000 tested, 2.3% active; inhibition, % at 1 µM; purified M. tuberculosis FBA, fluorescence read-out; P9WQA3; AID 588726; in the data active = inhibition above about 27%;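 also: 0% = vehicle and 100% = reference inhibitor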
BJeLR viability: BJeLR cell viability loss. BJeLR (HRASV12) viability, CellTiter-Glo ATP luminescence, 48 h. inhibition, % (no concentration beside the values). 300,000 tested, 0.17% active; in the data active = inhibition above about 50%
PrPC surface inh: reduces human prion protein on the cell surface; P04156; cell surface PrPC, TR-FRET read-out; inhibition, % at 13.8 µM; 370,000 tested, 0.43% active; AID 720596; in the data active = inhibition above about 24%; also: 0% = median of the test wells and 100% = reference compound wells
GDH-TPI counter: inhibits GDH-TPI coupling enzymes, artifact for Mtb FBA screen. GDH-TPI coupled enzyme counterscreen, NADH absorbance. inhibition, % at 4.8 µM. 360,000 tested, 1.2% active. AID 588335; in the data active = inhibition above about 30%;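 also: 0% = DMSO wells and 100% = wells lacking the enzyme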
PrPC TRFRET cf: confirmation of inhibitors of cell surface human prion protein; shares compounds with PrPC surface inh; cell surface PrPC level, TR-FRET; inhibition, % at 13.8 µM; 1,500 tested, 65% active; AID 743200; in the data active = inhibition above about 25%
LD9 cytotox: counter-screen for PrPc inhibitors: cytotoxicity in LD9 cells; inhibition, % at 13.8 µM; AID 743201; shares compounds with PrPC surface inh; luminescence viability; 1,500 tested, 29% active; in the data active = inhibition above about 9.5%
Numbers without * were called inactive; nt = no result given. Most compounds without a hit are left out; they make up all but 4.2% or so of the library.

SMILES	RecA splice inh	Mtb FBA inh	BJeLR viability	PrPC surface inh	GDH-TPI counter	PrPC TRFRET cf	LD9 cytotox
Cc1[nH]nc(C(F)(F)F)c1N=NN1CCOCC1	nt	1.3	nt	31.1*	5.2	40.3*	64.7*
COc1cccc2sc3cc(NCCCN4CCOCC4)ccc3c(=O)c12	nt	23.7	nt	72.1*	18.8	94.7*	-1.5
CN1C2CCC1CC(=NO)C2	-1.4	0.5	8.6	83.9*	10.8	4.9	0.2
COc1ccc(S(=O)(=O)N2CCCCC2c2cc(C(=O)Nc3ccccc3)no2)cc1 (stereo unspecified)	nt	0.4	nt	7.0	12.8	nt	nt
CCOC(=O)C1CCN(C(=O)C(=O)c2cn(CC(=O)N3CCCCCC3)c3ccccc23)CC1	0.4	0.1	-3.5	26.2*	11.1	22.4	-9.6
CN(N=Cc1ccc2c(c1)OCO2)C(=O)c1ccccc1N	nt	nt	nt	0.4	nt	nt	nt
Cc1ccc(NS(=O)(=O)c2ccc3c(c2)NC(=O)CCS3)cc1C	1.6	4.2	2.7	24.7*	12.1	18.0	27.3*
COC(=O)[C@]12C[C@H](CC(=O)NCCCCc3ccccc3)C(=O)N(Cc3ccc4c(c3)OCO4)C1=C[C@H](COCc1ccccc1)O[C@@H]2C	nt	nt	nt	-6.3	nt	nt	nt
Cc1ccc(C(=O)Nc2nc(COc3ccccc3)cs2)s1	10.7	0.2	12.2	30.0*	9.2	22.2	5.9
O=C1C[C@H](c2ccc3ccccc3c2)N=C2N1/C(=C\c1ccccc1)[C@@H](c1ccccc1C(F)(F)F)N2Cc1ccc2c(c1)OCO2	nt	nt	nt	7.2	nt	nt	nt
CC(=O)Nc1sc2c(c1-c1nc3ccccc3s1)CN(C(C)C)CC2	nt	5.3	nt	37.7*	15.9	10.3	25.8*
O=C(Nc1ccc(OC(F)(F)F)cc1)Nc1c(-c2ccccc2)nc2ncccn12	nt	nt	nt	-4.4	nt	nt	nt
COC(=O)[C@]12C[C@H](CC(=O)N3CCCCC3)C(=O)N(CCc3ccc(OC)c(OC)c3)C1=C[C@H](C1CCCC1)O[C@@H]2C	nt	nt	nt	5.8	nt	nt	nt
CCOC(=O)c1c(CN(CC)CC)n(-c2ccccc2)c2ccc(O)cc12	-2.9	2.0	-5.4	-2.3	13.0	nt	nt
OCCN1CCN(CCCN2c3ccccc3Sc3ccc(C(F)(F)F)cc32)CC1	-0.7	-2.9	-0.9	-19.4	1.6	nt	nt
O=C1NC2C(=CC(O)C(O)C2O)c2cc3c(c(O)c21)OCO3 (stereo unspecified)	nt	9.2	nt	88.9*	7.8	97.2*	54.6*
Cc1csc(NC(=O)CSc2ncnc3ccccc23)n1	2.5	-1.4	-12.6	17.9	10.9	nt	nt
CC[C@@H]1C[C@H]2CC[C@H](O2)[C@H](C)C(=O)O[C@@H](C)C[C@@H]2CC[C@@H](O2)[C@@H](C)C(=O)O[C@H](C)C[C@H]2CC[C@H](O2)[C@H](C)C(=O)O[C@@H](C)C[C@@H]2CC[C@@H](O2)[C@@H](C)C(=O)O1	nt	nt	nt	38.7*	nt	56.1*	54.8*
OC[C@@H]1CN(Cc2ccc(Cl)cc2)C[C@H](n2cnc3c(NC4CCCC4)ncnc32)O1	nt	0.3	nt	28.2*	-0.9	34.8*	-5.4
Cc1ccnc2c1ccc1cccnc12	nt	-3.2	nt	35.1*	-0.3	37.8*	34.9*
Nc1ccc2nc(-c3ccc(-c4nc5ccc(N)cc5[nH]4)cc3)[nH]c2c1	-18.0	nt	4.1	26.2*	nt	24.9*	1.4
COC[C@H]1CCCN1c1cccc2c1S(=O)(=O)N1CC[C@@H](C1)O2	nt	nt	nt	-7.6	nt	nt	nt
O=C(Nc1nc(-c2ccccn2)cs1)c1ccc(F)c(S(=O)(=O)N2CCOCC2)c1	nt	0.2	nt	27.3*	19.8	33.0*	17.6*
O=S(=O)(NCc1ccc(Cl)cc1)c1ccc(Br)cc1C1CC[C@@H](O)C1 (stereo partly specified)	nt	nt	nt	-2.4	nt	nt	nt
Nc1ccc2nc(-c3cccc(-c4nc5ccc(N)cc5[nH]4)n3)[nH]c2c1	11.3	-0.8	2.1	4.3	18.2	nt	nt
SMILES	RecA splice inh	Mtb FBA inh	BJeLR viability	PrPC surface inh	GDH-TPI counter	PrPC TRFRET cf	LD9 cytotox
O=C(Nc1cccc(S(=O)(=O)Nc2ccc(Cl)cc2)c1)c1cc2c(s1)CCCC2	-3.6	-0.8	-2.4	26.5*	1.1	32.1*	-3.1
CCOC(=O)N1CCN(C(=O)C[C@H]2C[C@@]3(C(=O)OC)C(=C[C@H](COCc4ccccc4)O[C@@H]3C)N(Cc3ccc(Cl)cc3Cl)C2=O)CC1	nt	nt	nt	-11.9	nt	nt	nt
COC(=O)[C@H](C(C)C)N1Cc2nnn(Cc3ccccc3)c2-c2cc(F)ccc2S1(=O)=O	nt	nt	nt	-1.3	nt	nt	nt
Cc1oc2c(C)c3oc(=O)c4c(c3cc2c1C)CCCC4	-3.0	0.9	-2.3	-0.7	8.3	nt	nt
CC(C)(C)OC(=O)C1[C@H](O)C=CC[C@H]1S(=O)c1ccccc1 (stereo partly specified)	nt	nt	nt	-1.7	nt	nt	nt
COC(=O)c1cc(-c2ccccc2)nc2nc(SC)[nH]c(=O)c12	-0.4	17.4	-7.8	2.5	18.6	nt	nt
CC(C)(C)c1ccc(C#C[C@@H]2C=C[C@H](O)[C@@H](COC(=O)Nc3ccccc3)O2)cc1	nt	nt	nt	1.3	nt	nt	nt
COC(=O)CSc1nc(-c2ccccc2)nc2ccc(F)cc12	-1.5	-0.6	-4.3	48.7*	4.6	107.4*	-3.5
O=c1c2ccccc2nc(/C=C/c2ccccc2)n1-c1ccc(O)cc1	1.5	5.7	2.0	4.3	19.0	nt	nt
COc1ccc(C(=O)Nc2nc3c(s2)CCCC3)cc1S(=O)(=O)N1CCCc2ccccc21	0.3	2.2	20.8	28.1*	19.8	24.0	5.5
CCN(CC)C(=O)CC[C@H]1CC[C@]2(CCCN(Cc3ccccn3)C2)O1	nt	nt	nt	1.7	nt	nt	nt
O=C(COC(=O)CSc1ccc2ccccc2c1Br)NC1CC1	1.8	3.5	1.3	56.1*	-0.6	79.3*	-6.5
COc1ccc(-c2ccc(S(=O)(=O)N3CCCC3)cc2)cc1	-0.1	24.4	2.3	6.1	-3.5	nt	nt
Cc1cc2cc(CNC(=S)Nc3ccc(OC(F)(F)F)cc3)ccc2n1C	0.9	1.4	-22.6	27.1*	3.8	33.8*	-4.5
CCc1nc(SCC(=O)Nc2ccc(N(C)C)cc2)c2ccccc2n1	-4.1	-1.3	-6.1	60.6*	15.8	80.9*	-5.9
CCc1nc(SCC(=O)NNC(=O)C(C)C)c2ccccc2n1	1.9	-2.4	-14.3	104.3*	17.7	113.5*	-8.4
COC(=O)CSc1ncnc2scc(-c3ccccc3)c12	1.9	1.1	2.1	50.3*	-10.1	67.0*	-1.4
O=c1c2ccccc2nc2n1C(CSCc1ccc(Cl)cc1)CS2 (stereo unspecified)	6.9	3.2	4.1	25.6*	-7.7	17.9	14.0*
CN(C)c1ccc(/C=C2\CCC/C(=C\c3ccccc3)C2=O)cc1	-1.0	-10.5	4.8	7.7	-13.6	nt	nt
CCOc1ccc(C(=O)N/N=C/c2cc([N+](=O)[O-])cs2)cc1	1.3	-1.5	0.3	-9.3	12.1	nt	nt
O=C1C(NC(=O)N2c3ccccc3C=Cc3ccccc32)CCCCN1Cc1cccc(Cl)c1 (stereo unspecified)	nt	nt	nt	-4.4	nt	nt	nt
Cc1c(OCC(=O)OC(C)(C)C)ccc2c3c(c(=O)oc12)CCC3	4.8	8.7	-7.7	11.9	11.8	nt	nt
S=C(NCCc1ccccc1)N1CCn2cccc2C1c1cccnc1 (stereo unspecified)	7.2	0.3	-6.7	32.0*	6.1	1.5	-3.9
CCOC(=O)N1CCN(C(=O)c2cccn3c(=O)c4cc(Br)ccc4nc23)CC1	nt	15.6	-8.5	-3.6	6.8	nt	nt
